Test results from PubChem BioAssay (NCATS).
Several values for one entry are separate records, joined by “and”; a condition that tells them apart may be missing. Identical values can stand only once. Results filed as inconclusive are left out. Activity calls are given as the source filed them. Calls follow the shape of the dose curve; as a rule, active = well fitted inhibition curve with a large enough effect; inconclusive = small, poorly fitted or top-dose-only effect; inactive = flat fitted curve, though single readings scatter.

Columns and labels:
CRL-7250 = normal cell line; experiment: Cytotoxic Profiling of Annotated Libraries Using Quantitative High-Throughput Screening (AID 1296008); details: Five cell lines viability, CellTiter-Glo ATP luminescence, 48-72 h; max response: stronger effect = lower value
How it was run: (§1)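 Cells exposed to compounds for 48 or 72 hr at 37 degrees Celsius. Viability read as ATP-coupled luminescence with CellTiter-Glo after 10 min at room temperature.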

HEK293 = experiment: as above; details: Five cell lines viability, CellTiter-Glo ATP luminescence, 48-72 h; max response: stronger effect = lower value
How it was run: as §1

HaCat [1] = experiment: as above; details: Five cell lines viability, CellTiter-Glo ATP luminescence, 48-72 h; max response: stronger effect = lower value
How it was run: as §1

KB-3-1 = experiment: as above; details: Five cell lines viability, CellTiter-Glo ATP luminescence, 48-72 h; max response: stronger effect = lower value
How it was run: as §1

NIH3T3 = experiment: as above; details: Five cell lines viability, CellTiter-Glo ATP luminescence, 48-72 h; max response: stronger effect = lower value
How it was run: as §1

HACAT [2] = experiment: qHTS assay to identify novel small-molecules to repurpose for Merkel cell carcinoma treatment (AID 1296009); details: MCC and control cell lines, CellTiter-Glo viability, 72 h; at 44.8 µM (top of the series) unless noted
How it was run: (§2)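 Cells were incubated with compound for 72 hr at 37 degree celsius before CellTiter-Glo addition. Luminescence was normalized with no-cell wells as full cytotoxicity and DMSO as baseline.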

MCC-13 = experiment: as above; details: MCC and control cell lines, CellTiter-Glo viability, 72 h; series mostly up to 46 µM
How it was run: as §2

MCC-26 = experiment: as above; details: MCC and control cell lines, CellTiter-Glo viability, 72 h; series mostly up to 46 µM
How it was run: as §2

MKL-1 = experiment: as above; details: MCC and control cell lines, CellTiter-Glo viability, 72 h; series mostly up to 46 µM
How it was run: as §2

HEK293T = experiment: as above; details: MCC and control cell lines, CellTiter-Glo viability, 72 h; at 44.8 µM (top of the series) unless noted
How it was run: as §2
% is scaled to controls: 0 for no effect and ±100 for the full control effect.
Also: nearly all actives have a fitted effect of over 60% in size.

CN(C)CCc1c[nH]c2ccc(CS(=O)(=O)N3CCCC3)cc12
inactive: max response (CRL-7250) -0.155% and 1.13% | max response (HEK293) -11.2% and 1.86% | max response (HaCat [1]) -24.1% | outcome (HaCat [1]) | max response (KB-3-1) 10.6% and 7.32% | max response (NIH3T3) -1.45% and -5.53% | outcome (HACAT [2]) | Potency (MCC-13) | Potency (MCC-26) | Potency (MKL-1)

NS(=O)(=O)c1cc2c(cc1Cl)NC(C(Cl)Cl)NS2(=O)=O (stereo not drawn)
inactive: max response (CRL-7250) -3.96% | outcome (CRL-7250) | max response (HaCat [1]) -16.1% | outcome (HaCat [1]) | max response (KB-3-1) 9.97% | outcome (KB-3-1) | max response (NIH3T3) 3.32% and -1.25% | outcome (HACAT [2]) | outcome (HEK293T) | Potency (MCC-13) | Potency (MCC-26) | Potency (MKL-1)

Cc1ccnc2c1NC(=O)c1cccnc1N2C1CC1
inactive: outcome (CRL-7250) | max response (HEK293) -12% and -5.59% | max response (HaCat [1]) -1.71% | outcome (HaCat [1]) | max response (KB-3-1) 17.8% | outcome (KB-3-1) | max response (NIH3T3) -5.8% and 2.37% | outcome (HACAT [2]) | Potency (MCC-13) | Potency (MCC-26) | Potency (MKL-1)

CCC(=O)O[C@]1(C(=O)CCl)[C@@H](C)C[C@H]2[C@@H]3CCC4=CC(=O)C=C[C@]4(C)[C@@]3(F)[C@@H](O)C[C@@]21C
inactive: max response (CRL-7250) -12.4% | outcome (CRL-7250) | max response (HaCat [1]) -4.36% and -8.18% | max response (KB-3-1) -5.78% and 1.04% | max response (NIH3T3) -2.25% | outcome (NIH3T3) | Potency (MCC-13) | Potency (MCC-26) | Potency (MKL-1)

CC(C)OC(=O)OCOP(=O)(CO[C@H](C)Cn1cnc2c(N)ncnc21)OCOC(=O)OC(C)C
inactive: max response (CRL-7250) -6.19% | outcome (CRL-7250) | outcome (HaCat [1]) | outcome (KB-3-1) | max response (NIH3T3) -4.05% and -25.8% | outcome (HACAT [2]) | outcome (HEK293T) | Potency (MCC-13) | Potency (MCC-26) | Potency (MKL-1)

COc1cnc(NS(=O)(=O)c2ccc(N)cc2)nc1
inactive: max response (CRL-7250) -6.42% and -4.75% | outcome (HEK293) | max response (HaCat [1]) -7.96% | outcome (HaCat [1]) | max response (KB-3-1) 12.3% | outcome (KB-3-1) | max response (NIH3T3) -3.77% and 1.75% | outcome (HACAT [2]) | outcome (HEK293T) | Potency (MCC-13) | Potency (MCC-26) | Potency (MKL-1)

Cc1cccc(N(C)C(=S)Oc2ccc3ccccc3c2)c1
inactive: max response (CRL-7250) -5.5% | outcome (CRL-7250) | max response (HaCat [1]) 0.266% and 1.06% | max response (KB-3-1) 1.04% | outcome (KB-3-1) | max response (NIH3T3) -1.35% and 4.99% | Potency (MCC-13) | Potency (MCC-26) | Potency (MKL-1)

Cc1noc(NS(=O)(=O)c2ccc(N)cc2)c1C
inactive: max response (CRL-7250) 4.08% and -1.95% | outcome (HEK293) | max response (HaCat [1]) 1.98% | outcome (HaCat [1]) | max response (KB-3-1) -4.11% and 1.03% | outcome (KB-3-1) | max response (NIH3T3) -2.78% and -1.88% | outcome (HACAT [2]) | outcome (HEK293T) | Potency (MCC-13) | Potency (MCC-26) | Potency (MKL-1)

COc1ccccc1OCC(O)COC(N)=O (stereo not drawn)
inactive: max response (CRL-7250) -1.17% | outcome (CRL-7250) | max response (HaCat [1]) -15.7% | outcome (HaCat [1]) | max response (KB-3-1) 5.86% and 1.39% | max response (NIH3T3) 4.42% and 1.69% | outcome (HACAT [2]) | outcome (HEK293T) | Potency (MCC-13) | Potency (MCC-26) | Potency (MKL-1)

CCN(C)C(=O)Oc1cccc([C@H](C)N(C)C)c1
inactive: max response (CRL-7250) -5.92% and -3.92% | max response (HEK293) -9.47% | outcome (HEK293) | max response (HaCat [1]) -4.32% | outcome (HaCat [1]) | max response (KB-3-1) 1.39% and 1.13% | max response (NIH3T3) 1.74% and -5.17% | outcome (HACAT [2]) | outcome (HEK293T) | Potency (MCC-13) | Potency (MCC-26) | Potency (MKL-1)
